Assay results: article PMC7862700, “An all-to-all approach to the identification of sequence-specific readers for epigenetic DNA modifications on cytosine”

How the values were obtained:
Test in all cases: DAPPL (digital affinity profiling via proximity ligation, sequencing); 10 mM Tris-HCl pH 7.5, 50 mM NaCl, 1 mM DTT, 4% glycerol, room temperature, 30 min; GST-TFs on glutathione beads, 16-mer random dsDNA library, 0.1% formaldehyde crosslink after washing; high values mean tight binding
FLI1 = molecular target: T1, FLI1 (Homo sapiens, UniProt Q01543 1-452); conditions: protein: recombinant; tags: N-terminal GST; dsDNA, one strand shown
T1 sequence: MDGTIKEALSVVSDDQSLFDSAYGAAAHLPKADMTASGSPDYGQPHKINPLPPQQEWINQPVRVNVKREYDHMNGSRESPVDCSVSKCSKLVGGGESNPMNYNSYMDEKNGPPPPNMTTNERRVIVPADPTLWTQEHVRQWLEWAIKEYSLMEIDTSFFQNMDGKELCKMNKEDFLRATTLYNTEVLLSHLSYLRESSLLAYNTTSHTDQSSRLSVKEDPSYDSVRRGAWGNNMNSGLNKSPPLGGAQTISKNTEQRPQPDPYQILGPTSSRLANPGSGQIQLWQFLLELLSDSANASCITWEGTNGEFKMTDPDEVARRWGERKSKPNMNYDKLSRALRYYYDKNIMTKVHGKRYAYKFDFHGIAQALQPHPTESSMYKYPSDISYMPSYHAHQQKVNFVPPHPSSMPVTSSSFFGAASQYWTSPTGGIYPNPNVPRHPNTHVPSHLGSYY
How it was run: (§1)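 A tag-only sample was pooled with DNA-barcoded human transcription factors that had been expressed in yeast as GST fusions and captured on glutathione beads. The pools were incubated for 30 min at room temperature with 200 nmole of a random double-stranded 16-mer DNA library in Tris/NaCl/DTT/glycerol buffer, then washed, crosslinked with 0.1% formaldehyde, proximity-ligated (BsaI/T4 ligase, 1 h, 37 °C), PCR-amplified and sequenced on an Illumina NextSeq500. Binding signal is each hexamer's read frequency for a factor divided by its frequency for the tag-only sample.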

ELK1 = molecular target: T2, ELK1 (Homo sapiens, UniProt P19419 1-428); conditions: protein: recombinant; tags: N-terminal GST; dsDNA, one strand shown
T2 sequence: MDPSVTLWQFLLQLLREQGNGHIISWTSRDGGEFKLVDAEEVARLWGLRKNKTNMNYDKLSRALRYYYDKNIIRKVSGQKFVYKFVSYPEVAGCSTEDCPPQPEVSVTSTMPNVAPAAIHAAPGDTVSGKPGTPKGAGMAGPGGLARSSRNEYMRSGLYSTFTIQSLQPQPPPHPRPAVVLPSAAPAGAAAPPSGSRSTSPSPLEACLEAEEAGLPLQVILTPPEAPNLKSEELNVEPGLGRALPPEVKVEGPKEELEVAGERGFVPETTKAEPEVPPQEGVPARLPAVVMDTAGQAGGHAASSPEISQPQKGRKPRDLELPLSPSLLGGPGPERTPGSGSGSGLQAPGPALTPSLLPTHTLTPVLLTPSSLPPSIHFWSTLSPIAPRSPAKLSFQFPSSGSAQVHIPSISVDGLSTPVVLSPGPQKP
How it was run: as §1

GABPA = molecular target: T3, GABPA (Homo sapiens, UniProt Q06546 1-454); conditions: protein: recombinant; tags: N-terminal GST; dsDNA, one strand shown
T3 sequence: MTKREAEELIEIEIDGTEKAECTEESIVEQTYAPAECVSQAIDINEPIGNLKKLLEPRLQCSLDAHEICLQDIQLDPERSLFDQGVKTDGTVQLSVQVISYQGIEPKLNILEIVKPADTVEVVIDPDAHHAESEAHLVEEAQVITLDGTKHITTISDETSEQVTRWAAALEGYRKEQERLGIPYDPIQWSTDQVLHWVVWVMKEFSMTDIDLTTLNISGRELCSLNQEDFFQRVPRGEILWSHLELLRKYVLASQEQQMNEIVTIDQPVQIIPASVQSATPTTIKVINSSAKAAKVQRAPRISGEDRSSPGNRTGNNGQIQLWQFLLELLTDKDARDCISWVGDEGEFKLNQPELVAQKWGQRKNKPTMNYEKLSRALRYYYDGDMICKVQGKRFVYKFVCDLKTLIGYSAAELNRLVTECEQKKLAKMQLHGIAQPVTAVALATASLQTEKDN
How it was run: as §1

ERG = molecular target: T4, ERG (Homo sapiens, UniProt P11308 1-479); conditions: protein: recombinant; tags: N-terminal GST; dsDNA, one strand shown
T4 sequence: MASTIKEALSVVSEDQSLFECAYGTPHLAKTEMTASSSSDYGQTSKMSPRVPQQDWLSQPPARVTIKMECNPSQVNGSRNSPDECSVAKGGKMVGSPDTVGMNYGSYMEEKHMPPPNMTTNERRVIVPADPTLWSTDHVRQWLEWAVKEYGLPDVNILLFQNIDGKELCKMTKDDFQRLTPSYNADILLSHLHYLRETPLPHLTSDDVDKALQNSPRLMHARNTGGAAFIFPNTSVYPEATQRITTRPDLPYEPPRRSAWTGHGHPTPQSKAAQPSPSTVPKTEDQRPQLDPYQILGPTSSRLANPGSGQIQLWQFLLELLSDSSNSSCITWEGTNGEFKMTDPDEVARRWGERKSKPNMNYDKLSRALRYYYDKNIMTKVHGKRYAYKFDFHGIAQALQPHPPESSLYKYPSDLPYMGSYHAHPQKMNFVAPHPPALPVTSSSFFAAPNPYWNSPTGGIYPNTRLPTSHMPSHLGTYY
How it was run: as §1

ELF1 = ELF1 (Homo sapiens, UniProt P32519 1-619); conditions: protein: recombinant; tags: N-terminal GST; dsDNA, one strand shown
Chain of ELF1 (P32519 whole entry): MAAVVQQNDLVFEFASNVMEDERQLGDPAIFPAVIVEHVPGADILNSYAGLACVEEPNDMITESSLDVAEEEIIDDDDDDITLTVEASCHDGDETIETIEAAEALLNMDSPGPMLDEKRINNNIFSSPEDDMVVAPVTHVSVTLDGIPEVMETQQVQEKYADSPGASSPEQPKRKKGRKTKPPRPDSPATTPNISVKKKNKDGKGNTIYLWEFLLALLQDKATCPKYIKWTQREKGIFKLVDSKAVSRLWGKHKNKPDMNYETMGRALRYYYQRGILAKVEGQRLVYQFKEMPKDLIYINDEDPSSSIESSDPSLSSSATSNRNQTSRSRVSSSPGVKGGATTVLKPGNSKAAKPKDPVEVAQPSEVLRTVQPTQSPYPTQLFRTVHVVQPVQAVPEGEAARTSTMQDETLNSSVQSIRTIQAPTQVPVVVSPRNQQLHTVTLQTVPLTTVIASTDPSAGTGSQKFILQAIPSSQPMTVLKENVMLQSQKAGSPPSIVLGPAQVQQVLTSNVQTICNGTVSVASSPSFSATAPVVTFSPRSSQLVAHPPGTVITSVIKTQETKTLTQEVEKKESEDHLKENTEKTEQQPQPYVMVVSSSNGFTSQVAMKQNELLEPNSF
How it was run: as §1

EHF = molecular target: T5, EHF (Homo sapiens, UniProt Q9NZC4 1-300); conditions: protein: recombinant; tags: N-terminal GST; dsDNA, one strand shown
T5 sequence: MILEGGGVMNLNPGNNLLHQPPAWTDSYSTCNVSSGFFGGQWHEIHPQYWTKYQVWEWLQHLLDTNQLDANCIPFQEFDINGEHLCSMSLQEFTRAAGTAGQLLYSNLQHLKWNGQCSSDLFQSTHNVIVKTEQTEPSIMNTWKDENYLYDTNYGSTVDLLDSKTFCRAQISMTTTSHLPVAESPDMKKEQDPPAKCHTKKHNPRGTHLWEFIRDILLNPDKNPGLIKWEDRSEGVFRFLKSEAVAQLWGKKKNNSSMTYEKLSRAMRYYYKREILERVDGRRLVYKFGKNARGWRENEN
How it was run: as §1

SPI1 = SPI1 (Homo sapiens, UniProt P17947 1-270); conditions: protein: recombinant; tags: N-terminal GST; dsDNA, one strand shown
How it was run: as §1

SPIB = SPIB (Homo sapiens, UniProt Q01892 1-262); conditions: protein: recombinant; tags: N-terminal GST; dsDNA, one strand shown
Chain of SPIB (Q01892 whole entry): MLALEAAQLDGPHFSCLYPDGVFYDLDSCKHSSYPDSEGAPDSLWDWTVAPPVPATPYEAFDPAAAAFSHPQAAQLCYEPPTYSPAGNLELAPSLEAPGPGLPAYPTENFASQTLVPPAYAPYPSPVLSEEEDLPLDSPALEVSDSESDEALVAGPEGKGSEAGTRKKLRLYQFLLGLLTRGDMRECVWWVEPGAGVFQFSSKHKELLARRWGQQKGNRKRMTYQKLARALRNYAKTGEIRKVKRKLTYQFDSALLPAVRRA
How it was run: as §1

ELK3 = molecular target: T6, ELK3 (Homo sapiens, UniProt P41970 1-407); conditions: protein: recombinant; tags: N-terminal GST; dsDNA, one strand shown
T6 sequence: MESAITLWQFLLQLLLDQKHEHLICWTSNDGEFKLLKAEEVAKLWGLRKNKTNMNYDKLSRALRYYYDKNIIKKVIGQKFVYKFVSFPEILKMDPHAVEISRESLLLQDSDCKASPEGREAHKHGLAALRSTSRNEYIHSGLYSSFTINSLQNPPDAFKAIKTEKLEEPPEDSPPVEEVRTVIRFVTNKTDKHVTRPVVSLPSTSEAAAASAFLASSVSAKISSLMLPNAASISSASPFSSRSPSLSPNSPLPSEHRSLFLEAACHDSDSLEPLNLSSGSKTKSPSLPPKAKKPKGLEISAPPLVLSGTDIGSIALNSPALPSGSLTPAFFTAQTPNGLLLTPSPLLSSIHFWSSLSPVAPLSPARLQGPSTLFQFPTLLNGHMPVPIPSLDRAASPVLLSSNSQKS
How it was run: as §1

FEV = molecular target: T7, FEV (Homo sapiens, UniProt Q99581 1-238); conditions: protein: recombinant; tags: N-terminal GST; dsDNA, one strand shown
T7 sequence: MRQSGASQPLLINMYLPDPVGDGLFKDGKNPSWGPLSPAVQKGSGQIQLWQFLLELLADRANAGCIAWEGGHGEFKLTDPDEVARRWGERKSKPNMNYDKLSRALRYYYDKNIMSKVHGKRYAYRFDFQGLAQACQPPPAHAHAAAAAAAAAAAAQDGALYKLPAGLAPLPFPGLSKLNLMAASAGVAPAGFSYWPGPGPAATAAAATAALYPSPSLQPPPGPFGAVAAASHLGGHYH
How it was run: as §1

ETV5 = ETV5 (Homo sapiens, UniProt P41161 1-510); conditions: protein: recombinant; tags: N-terminal GST; dsDNA, one strand shown
Chain of ETV5 (P41161 whole entry): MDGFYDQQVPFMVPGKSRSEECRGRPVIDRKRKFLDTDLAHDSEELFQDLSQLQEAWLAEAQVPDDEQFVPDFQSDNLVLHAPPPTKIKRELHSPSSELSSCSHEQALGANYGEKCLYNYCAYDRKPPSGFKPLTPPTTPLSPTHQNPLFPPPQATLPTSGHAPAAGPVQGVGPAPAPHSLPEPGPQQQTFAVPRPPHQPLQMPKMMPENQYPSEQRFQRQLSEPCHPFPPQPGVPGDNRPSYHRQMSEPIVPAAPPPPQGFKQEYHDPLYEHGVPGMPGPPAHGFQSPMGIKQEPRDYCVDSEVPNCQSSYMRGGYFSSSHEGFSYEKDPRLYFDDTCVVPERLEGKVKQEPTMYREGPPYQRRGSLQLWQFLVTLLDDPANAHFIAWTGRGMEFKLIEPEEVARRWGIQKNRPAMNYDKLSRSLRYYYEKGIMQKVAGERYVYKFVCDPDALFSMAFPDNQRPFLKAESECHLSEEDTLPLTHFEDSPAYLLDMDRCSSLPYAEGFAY
How it was run: as §1

HSF1 = HSF1 (Homo sapiens, UniProt Q00613 1-529); conditions: protein: recombinant; tags: N-terminal GST; chain copies: 3; dsDNA, one strand shown
Chain of HSF1 (Q00613 whole entry): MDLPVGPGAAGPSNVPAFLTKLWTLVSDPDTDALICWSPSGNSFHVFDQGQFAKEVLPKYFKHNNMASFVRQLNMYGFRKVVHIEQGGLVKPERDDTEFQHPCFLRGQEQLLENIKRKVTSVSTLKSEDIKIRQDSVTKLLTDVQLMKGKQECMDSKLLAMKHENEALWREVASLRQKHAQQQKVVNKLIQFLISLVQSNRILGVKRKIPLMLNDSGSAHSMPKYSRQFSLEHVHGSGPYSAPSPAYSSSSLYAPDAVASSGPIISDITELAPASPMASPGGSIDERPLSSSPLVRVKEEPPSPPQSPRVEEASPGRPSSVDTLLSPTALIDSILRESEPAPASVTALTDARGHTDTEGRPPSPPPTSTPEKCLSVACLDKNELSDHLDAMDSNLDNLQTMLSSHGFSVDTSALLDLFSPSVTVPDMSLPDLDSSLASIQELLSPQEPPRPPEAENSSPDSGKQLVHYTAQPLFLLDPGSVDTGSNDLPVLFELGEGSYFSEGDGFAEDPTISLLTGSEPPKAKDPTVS
How it was run: as §1

SPIC = molecular target: T8, SPIC (Homo sapiens, UniProt Q8N5J4 1-248); conditions: protein: recombinant; tags: N-terminal GST; dsDNA, one strand shown
T8 sequence: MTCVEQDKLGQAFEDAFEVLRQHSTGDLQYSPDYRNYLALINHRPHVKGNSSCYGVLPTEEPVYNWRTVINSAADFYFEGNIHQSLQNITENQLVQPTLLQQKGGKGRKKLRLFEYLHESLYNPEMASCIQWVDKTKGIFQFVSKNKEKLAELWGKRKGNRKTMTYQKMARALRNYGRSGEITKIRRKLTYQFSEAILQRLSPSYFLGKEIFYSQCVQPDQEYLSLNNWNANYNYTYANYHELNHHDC
How it was run: as §1

ELF4 = ELF4 (Homo sapiens, UniProt Q99607 1-663); conditions: protein: recombinant; tags: N-terminal GST; dsDNA, one strand shown
Chain of ELF4 (Q99607 whole entry): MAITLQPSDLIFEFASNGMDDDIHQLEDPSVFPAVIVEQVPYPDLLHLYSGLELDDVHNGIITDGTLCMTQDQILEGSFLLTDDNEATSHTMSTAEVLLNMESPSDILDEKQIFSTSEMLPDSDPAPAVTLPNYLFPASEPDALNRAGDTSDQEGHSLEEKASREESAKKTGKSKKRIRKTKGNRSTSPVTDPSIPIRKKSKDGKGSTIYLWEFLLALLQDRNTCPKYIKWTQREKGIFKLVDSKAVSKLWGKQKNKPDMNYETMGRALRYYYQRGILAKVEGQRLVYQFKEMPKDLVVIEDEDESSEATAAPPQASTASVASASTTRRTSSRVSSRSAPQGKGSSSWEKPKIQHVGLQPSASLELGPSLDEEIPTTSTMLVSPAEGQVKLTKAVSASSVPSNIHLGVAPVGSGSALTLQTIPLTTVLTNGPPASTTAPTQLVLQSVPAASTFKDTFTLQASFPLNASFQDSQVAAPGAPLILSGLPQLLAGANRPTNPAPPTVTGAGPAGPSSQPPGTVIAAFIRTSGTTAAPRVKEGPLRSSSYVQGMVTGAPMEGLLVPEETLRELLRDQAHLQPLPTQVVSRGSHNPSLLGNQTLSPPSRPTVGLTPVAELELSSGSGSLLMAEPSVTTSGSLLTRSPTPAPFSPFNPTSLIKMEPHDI
How it was run: as §1

ELK4 = molecular target: T9, ELK4 (Homo sapiens, UniProt P28324-2 1-405); conditions: protein: recombinant; tags: N-terminal GST; dsDNA, one strand shown
T9 sequence: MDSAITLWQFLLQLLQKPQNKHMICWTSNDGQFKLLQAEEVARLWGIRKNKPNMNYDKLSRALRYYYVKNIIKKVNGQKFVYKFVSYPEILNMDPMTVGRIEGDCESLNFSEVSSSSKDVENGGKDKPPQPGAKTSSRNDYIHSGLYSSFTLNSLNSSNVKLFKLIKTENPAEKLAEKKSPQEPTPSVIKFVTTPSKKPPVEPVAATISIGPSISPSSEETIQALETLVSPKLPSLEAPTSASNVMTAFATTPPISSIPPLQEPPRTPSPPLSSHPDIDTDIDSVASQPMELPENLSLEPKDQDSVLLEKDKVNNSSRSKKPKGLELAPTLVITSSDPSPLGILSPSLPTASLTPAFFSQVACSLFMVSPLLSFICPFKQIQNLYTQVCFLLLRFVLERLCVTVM
How it was run: as §1

ETV2 = molecular target: T10, ETV2 (Homo sapiens, UniProt O00321 1-342); conditions: protein: recombinant; tags: N-terminal GST; dsDNA, one strand shown
T10 sequence: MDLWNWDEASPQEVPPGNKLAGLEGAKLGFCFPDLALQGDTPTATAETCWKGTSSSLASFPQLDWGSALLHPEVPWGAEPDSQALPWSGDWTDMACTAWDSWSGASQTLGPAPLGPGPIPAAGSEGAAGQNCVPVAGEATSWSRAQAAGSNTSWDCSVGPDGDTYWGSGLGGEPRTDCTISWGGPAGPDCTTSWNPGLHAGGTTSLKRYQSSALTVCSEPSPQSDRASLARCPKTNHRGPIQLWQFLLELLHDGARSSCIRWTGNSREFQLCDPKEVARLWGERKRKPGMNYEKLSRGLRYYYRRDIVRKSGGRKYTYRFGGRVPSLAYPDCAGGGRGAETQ
How it was run: as §1

ELF3 = molecular target: T11, ELF3 (Homo sapiens, UniProt P78545 1-371); conditions: protein: recombinant; tags: N-terminal GST; dsDNA, one strand shown
T11 sequence: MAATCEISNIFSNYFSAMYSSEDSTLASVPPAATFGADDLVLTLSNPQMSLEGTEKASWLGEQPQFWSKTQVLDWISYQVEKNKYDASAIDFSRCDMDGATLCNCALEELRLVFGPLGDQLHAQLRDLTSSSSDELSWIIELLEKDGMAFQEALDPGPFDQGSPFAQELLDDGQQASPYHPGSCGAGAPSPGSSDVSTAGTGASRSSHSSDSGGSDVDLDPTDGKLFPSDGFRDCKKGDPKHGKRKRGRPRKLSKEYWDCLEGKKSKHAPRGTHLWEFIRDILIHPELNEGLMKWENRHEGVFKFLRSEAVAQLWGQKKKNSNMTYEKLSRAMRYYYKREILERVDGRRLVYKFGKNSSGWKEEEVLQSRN
How it was run: as §1

ETV1 = ETV1 (Homo sapiens, UniProt P50549 1-477); conditions: protein: recombinant; tags: N-terminal GST; dsDNA, one strand shown
Chain of ETV1 (P50549 whole entry): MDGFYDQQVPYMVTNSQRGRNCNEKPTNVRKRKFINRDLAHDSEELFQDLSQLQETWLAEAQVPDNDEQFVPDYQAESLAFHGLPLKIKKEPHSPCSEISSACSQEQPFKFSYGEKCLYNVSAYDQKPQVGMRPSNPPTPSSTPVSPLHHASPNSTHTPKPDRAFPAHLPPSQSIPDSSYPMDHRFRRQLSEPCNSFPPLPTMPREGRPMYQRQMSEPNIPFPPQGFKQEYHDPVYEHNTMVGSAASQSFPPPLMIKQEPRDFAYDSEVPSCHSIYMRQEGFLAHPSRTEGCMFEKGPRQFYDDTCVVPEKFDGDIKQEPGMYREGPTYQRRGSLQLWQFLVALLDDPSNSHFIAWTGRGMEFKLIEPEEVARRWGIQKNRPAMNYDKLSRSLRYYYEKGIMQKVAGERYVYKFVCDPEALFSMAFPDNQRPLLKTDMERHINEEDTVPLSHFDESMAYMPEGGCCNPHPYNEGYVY
How it was run: as §1

## ATGGAC
FLI1
  binding signal: 1.21 fold enrichment (6-mer frequency, TF over GST control)
ELK1
  binding signal: 1.22 fold enrichment (6-mer frequency, TF over GST control)
GABPA
  binding signal: 1.21 fold enrichment (6-mer frequency, TF over GST control)
ERG
  binding signal: 1.16 fold enrichment (6-mer frequency, TF over GST control)
ELF1
  binding signal: 1.26 fold enrichment (6-mer frequency, TF over GST control)
EHF
  binding signal: 1.21 fold enrichment (6-mer frequency, TF over GST control)
SPI1
  binding signal: 1.25 fold enrichment (6-mer frequency, TF over GST control)
SPIB
  binding signal: 1.38 fold enrichment (6-mer frequency, TF over GST control)
ELK3
  binding signal: 1.19 fold enrichment (6-mer frequency, TF over GST control)
FEV
  binding signal: 1.3 fold enrichment (6-mer frequency, TF over GST control)
ETV5
  binding signal: 1.3 fold enrichment (6-mer frequency, TF over GST control)
HSF1
  binding signal: 1.01 fold enrichment (6-mer frequency, TF over GST control)
SPIC
  binding signal: 1.34 fold enrichment (6-mer frequency, TF over GST control)
ELF4
  binding signal: 1.2 fold enrichment (6-mer frequency, TF over GST control)
ELK4
  binding signal: 1.17 fold enrichment (6-mer frequency, TF over GST control)
ETV2
  binding signal: 1.33 fold enrichment (6-mer frequency, TF over GST control)
ELF3
  binding signal: 1.42 fold enrichment (6-mer frequency, TF over GST control)
ETV1
  binding signal: 1.18 fold enrichment (6-mer frequency, TF over GST control)
